# Data from PubChem BioAssay.
# The other results are listed elsewhere or left out. Activity calls are given as the source filed them. Cut-off read from the data, not from the text of the source, unless noted: active = inhibition above about 40%; inactive = the rest.
# Key:
# [1] = HIF-2a driven luciferase blockers, single dose – luminescence, 786-0 RCC cells, confirmation (AID 651580;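 active = mean inhibition across four replicates of at least 40 percent at the single tested concentration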); conditions: HIF-2a luciferase reporter luminescence, overnight, at 18.8 µM, stronger effect = higher value
# [2] = HIF-1a luciferase reporter signal reduction – MiaPaCa-2 cells, single concentration, counter-screen for HIF-2a inhibitor project, confirmation (AID 651589;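 active = mean inhibition of the reporter signal across four replicates at the single tested dose of 50% or more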); conditions: MiaPaCa-2 HIF-1a luciferase reporter, desferoxamine, overnight; at 18.8 µM; stronger effect = higher value
# [3] = target: COP9 signalosome complex subunit 5 (Homo sapiens) (UniProt Q92905); test: blockers of CSN-driven cullin deneddylation – biochemical, fluorescence polarization, single concentration, SCF-Nedd8OG substrate, confirmation (AID 720654; in the data active = inhibition above about 50%;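 note: 0% = DMSO with enzyme and 100% = no enzyme wells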); conditions: Csn5 deneddylation of SCF-Nedd8OG, 90 min, at 16.6 µM, stronger effect = higher value
# Chain of COP9 signalosome complex subunit 5 (Homo sapiens) (Q92905 whole entry, looked up, one chain of several): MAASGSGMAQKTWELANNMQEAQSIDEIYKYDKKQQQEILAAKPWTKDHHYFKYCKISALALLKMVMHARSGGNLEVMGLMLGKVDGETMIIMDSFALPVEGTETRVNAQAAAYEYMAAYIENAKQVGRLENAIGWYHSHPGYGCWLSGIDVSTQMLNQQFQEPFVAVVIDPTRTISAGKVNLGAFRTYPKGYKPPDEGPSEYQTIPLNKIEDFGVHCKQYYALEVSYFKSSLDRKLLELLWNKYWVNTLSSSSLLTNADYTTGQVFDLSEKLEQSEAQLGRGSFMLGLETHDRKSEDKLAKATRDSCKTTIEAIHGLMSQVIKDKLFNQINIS
# [4] = target: 72 kDa type IV collagenase (Homo sapiens) (UniProt P08253); test: human MMP-2 inhibitors, single-point check – biochemical, fluorescence, single concentration, counter-screen for CSN deneddylation inhibitor project, confirmation (AID 720655;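 active = corrected plate-normalized z-score of 5 or more, or -5 or less, or inhibition of 15% or more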;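 note: plate controls were DMSO wells with enzyme for no effect and buffer wells lacking MMP-2 for full effect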); conditions: recombinant MMP-2, FRET substrate fluorescence, 60 min; at 16.6 µM
# Chain of 72 kDa type IV collagenase (Homo sapiens) (P08253 whole entry, looked up): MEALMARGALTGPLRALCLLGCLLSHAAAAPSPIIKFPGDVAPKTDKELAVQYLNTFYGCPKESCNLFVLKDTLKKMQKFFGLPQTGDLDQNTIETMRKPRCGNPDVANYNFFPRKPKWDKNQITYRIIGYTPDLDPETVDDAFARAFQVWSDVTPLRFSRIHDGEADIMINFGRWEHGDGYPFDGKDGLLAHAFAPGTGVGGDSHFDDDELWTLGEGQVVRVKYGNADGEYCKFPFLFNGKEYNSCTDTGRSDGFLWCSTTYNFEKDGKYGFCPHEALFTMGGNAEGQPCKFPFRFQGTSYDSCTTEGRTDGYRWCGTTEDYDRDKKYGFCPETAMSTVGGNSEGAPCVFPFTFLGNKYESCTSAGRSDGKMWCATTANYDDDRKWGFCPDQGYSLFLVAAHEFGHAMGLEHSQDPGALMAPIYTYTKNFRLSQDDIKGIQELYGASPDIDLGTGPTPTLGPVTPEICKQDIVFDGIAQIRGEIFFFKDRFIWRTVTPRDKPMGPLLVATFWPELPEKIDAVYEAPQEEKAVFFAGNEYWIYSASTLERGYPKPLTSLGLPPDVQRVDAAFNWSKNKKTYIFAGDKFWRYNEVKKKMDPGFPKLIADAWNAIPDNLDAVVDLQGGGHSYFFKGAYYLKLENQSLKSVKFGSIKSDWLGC
# Prothrombin (Bos taurus) = Prothrombin (Bos taurus) (UniProt P00735); test: thrombin cleavage blockers, FP readout – biochemical, fluorescence polarization, single concentration, counter-screen for CSN deneddylation inhibitor project, confirmation (AID 720656;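 active = inhibition at or above a set limit, with a fluorescence interference ratio between 0.5 and a set maximum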); conditions: bovine thrombin cleavage of Ub4-pepOG, at 16.6 µM, stronger effect = higher value
# Chain of Prothrombin (Bos taurus) (P00735 whole entry, looked up): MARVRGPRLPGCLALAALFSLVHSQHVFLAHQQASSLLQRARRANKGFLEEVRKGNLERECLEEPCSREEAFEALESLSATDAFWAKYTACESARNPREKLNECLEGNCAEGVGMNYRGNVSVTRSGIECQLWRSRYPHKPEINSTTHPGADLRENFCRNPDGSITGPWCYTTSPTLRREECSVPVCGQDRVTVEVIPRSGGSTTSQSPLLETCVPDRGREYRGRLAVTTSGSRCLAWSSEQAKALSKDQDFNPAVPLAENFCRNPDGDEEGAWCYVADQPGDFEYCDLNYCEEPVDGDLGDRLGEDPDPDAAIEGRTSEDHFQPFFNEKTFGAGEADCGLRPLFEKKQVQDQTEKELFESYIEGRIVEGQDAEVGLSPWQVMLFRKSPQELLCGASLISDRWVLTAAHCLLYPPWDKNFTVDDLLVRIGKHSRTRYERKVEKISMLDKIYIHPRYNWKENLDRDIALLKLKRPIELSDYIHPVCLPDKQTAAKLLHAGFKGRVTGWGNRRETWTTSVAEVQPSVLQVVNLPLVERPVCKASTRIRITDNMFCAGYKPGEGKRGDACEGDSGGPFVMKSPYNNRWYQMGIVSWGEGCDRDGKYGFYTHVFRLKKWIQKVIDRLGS
# [5] = NFkB reporter suppression in cystic fibrosis bronchial cells – cell-based, uHTS hits, panel, cytotoxicity readout, dose response (AID 624344); conditions: CF bronchial epithelial cells, PAF-induced NFkB reporter inhibition, with PAF, run 1; at 79 µM (top of the series) unless noted
# [6] = as above; conditions: CF bronchial epithelial cells, PAF-induced NFkB reporter inhibition, with PAF, run 2; at 79 µM (top of the series) unless noted
# [7] = target: Tumor necrosis factor receptor superfamily member 10B (Homo sapiens) (UniProt O14763); test: compound enhancement of TRAIL-induced cell killing – NB7 cells plus caspase-8, luminescence, panel, dose response (AID 652002); conditions: NB7 neuroblastoma +caspase-8, TRAIL sensitization, luminescence viability, NB7+Caspase-8, with TRAIL, run 1; at 12.5 µM (top of the series)
# Chain of Tumor necrosis factor receptor superfamily member 10B (Homo sapiens) (O14763 whole entry, looked up): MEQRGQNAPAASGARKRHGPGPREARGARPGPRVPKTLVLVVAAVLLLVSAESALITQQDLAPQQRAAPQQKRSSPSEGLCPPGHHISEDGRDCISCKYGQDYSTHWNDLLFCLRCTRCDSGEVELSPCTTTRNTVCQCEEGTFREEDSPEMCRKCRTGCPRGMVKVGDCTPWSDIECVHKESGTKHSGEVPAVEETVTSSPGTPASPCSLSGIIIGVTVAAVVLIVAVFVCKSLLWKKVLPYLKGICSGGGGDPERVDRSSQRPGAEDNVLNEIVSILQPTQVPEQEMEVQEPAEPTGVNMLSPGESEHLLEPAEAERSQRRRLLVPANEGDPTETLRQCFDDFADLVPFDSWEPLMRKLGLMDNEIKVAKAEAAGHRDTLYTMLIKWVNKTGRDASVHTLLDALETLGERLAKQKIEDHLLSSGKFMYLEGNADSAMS
# [8] = target: Tumor necrosis factor receptor superfamily member 10B (Homo sapiens) (UniProt O14763); test: as above; conditions: NB7 neuroblastoma +caspase-8, TRAIL sensitization, luminescence viability, NB7+Caspase-8, with TRAIL, run 2; at 12.5 µM (top of the series)
# [9] = as above; conditions: NB7 neuroblastoma +caspase-8, no TRAIL, compound-alone cytotoxicity counter-screen, luminescence viability, NB7+Caspase-8, run 1; at 12.5 µM (top of the series) unless noted
# [10] = as above; conditions: NB7 neuroblastoma +caspase-8, no TRAIL, compound-alone cytotoxicity counter-screen, luminescence viability, NB7+Caspase-8, run 2; at 12.5 µM (top of the series) unless noted
# [11] = NF-kB reporter suppression in CF airway cells – cell-based, GFP fluorescence, single concentration, confirmation (AID 602472); conditions: KKLEB CF airway cells, PAF-induced NF-kB-GFP fluorescence, overnight; at 5 µM; stronger effect = higher value;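 note: stimulus PAF is a Pseudomonas aeruginosa filtrate and not platelet activating factor; plate controls were DMSO wells with stimulus for no effect and unstimulated DMSO wells for full effect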
smiles,measurement,setting,value
O=C(O)c1ccc(N/N=C/c2ccc3ncccc3c2)cc1,inhibition,[1],66.4% (active)
same,inhibition,[2],39.2% (inactive)
Cc1c(CCC(=O)O)c(=O)oc2c(C)c(OCc3ccccc3Cl)ccc12,inhibition,[1],63.3% (active)
same,inhibition,[2],46.2% (inactive)
CN1OC[C@@H]2CN(S(=O)(=O)c3cccc(C(F)(F)F)c3)[C@H](c3ccc(-c4cc5ccccc5o4)cc3)C[C@@H]21,inhibition,[1],46.4% (active)
same,inhibition,[2],75.2% (active)
Cc1ccc(OCC(=O)c2cc(C)n(Cc3ccco3)c2C)c([N+](=O)[O-])n1,inhibition,[1],64.6% (active)
same,inhibition,[2],82.9% (active)
COc1ccc2c(c1)c(=Cc1ccc(N(C)C)cc1)c1cc(-c3ccccc3)[n+](C)n12,inhibition,[3],65% (active)
same,inhibition,[4],81.7% (active)
same,inhibition,Prothrombin (Bos taurus),67.8% (active)
COc1ccc(CN(C)C(=O)c2cc(-c3ccc(C)cc3C)nc3ccccc23)c(OC)c1OC,inhibition,[5],103%
same,inhibition,[6],111%
COc1ccc2[nH]c(=O)c(CN(Cc3cccnc3)S(=O)(=O)c3ccccc3F)cc2c1,inhibition,[5],109%
same,inhibition,[6],103%
COc1ccc2sc(-c3ccc(S(C)(=O)=O)cc3)c(C#Cc3cncn3C)c2c1,"activity, % sensitization",[7],13.3%
same,"activity, % sensitization",[8],10.2%
same,"activity, % sensitization",[9],-20.9%
same,"activity, % sensitization",[10],-2.18%
C#CCN(C[C@@H]1[C@@H](OC(=O)NC2CC2)[C@@H](OC(=O)NC2CC2)Cn2c(=O)ccc(=O)n21)S(=O)(=O)c1ccc(C)cc1,inhibition,[11],61.6% (active)
same,inhibition,[5],102%
same,inhibition,[6],111%
COc1ccc(NC(=S)SC)cc1OC,inhibition,[11],39.3% (inactive)
Cc1c(C)c2ccc(OCC(=O)N3CCN(c4cccc(Cl)c4)CC3)cc2oc1=O,inhibition,[11],10.3% (inactive)
C=C1C(=O)[C@]23C[C@H]1CCC2[C@@]1(C)C(C[C@@H]3O)[C@](C)(C(=O)O)CC[C@@H]1O (stereo partly drawn),inhibition,[11],83% (active)
same,inhibition,[5],97.1%
same,inhibition,[6],104%
C=CCc1cc(S(=O)(=O)c2ccc(O)c(CC=C)c2)ccc1O,inhibition,[11],48.8% (active)
same,inhibition,[5],111%
same,inhibition,[6],99.2%
O=C(NNc1ccccc1Cl)C(O)(c1cccc(C(F)(F)F)c1)c1cccc(C(F)(F)F)c1,inhibition,[11],63% (active)
same,inhibition,[5],115%
same,inhibition,[6],105%
NC(=O)c1sc2nc3c(c(-c4ccccc4)c2c1N)CCC3,inhibition,[11],93.2% (active)
same,inhibition,[5],114%
same,inhibition,[6],104%
O=C(Nc1ccc2oc(-c3ccc4ccccc4c3)nc2c1)c1cccs1,inhibition,[11],38.7% (inactive)
CN(C)C(=O)c1cccc(-c2cnc3sc(NCc4ccc5c(c4)OCO5)nn23)c1,inhibition,[11],97.2% (active)
same,inhibition,[5],116%
same,inhibition,[6],106%
COc1cccc2sc(N(CCCN(C)C)C(=O)CCS(=O)(=O)c3ccccc3)nc12,inhibition,[11],102% (active)
same,inhibition,[5],88.9%
same,inhibition,[6],86.9%
COc1cncc(-c2cnc3sc(NCCc4ccccn4)nn23)c1,inhibition,[11],76.6% (active)
same,inhibition,[5],102%
same,inhibition,[6],109%
Cc1ncc(CC(=O)n2cc(C(=O)c3cc(Cl)ccc3O)cn2)s1,inhibition,[11],47.9% (active)
same,inhibition,[5],100%
same,inhibition,[6],108%
Cc1ccc([C@H]2C[C@H](O)[C@@H](n3cc(COC(=O)c4ccccc4)nn3)CN2CC2CCCCC2)cc1,inhibition,[11],-29.2% (inactive)
COc1ccc(CNC(=O)C(c2ccc(O)cc2)N(Cc2ccco2)C(=O)c2snc(C(N)=O)c2N)cc1 (stereo not drawn),inhibition,[11],49.2% (active)
same,inhibition,[5],114%
same,inhibition,[6],104%
Cc1ccc(NC(=O)Nc2nnc(-c3ccncc3)s2)cc1,inhibition,[11],59.6% (active)
same,inhibition,[5],103%
same,inhibition,[6],114%
COc1cc(C2c3cc4c(cc3C(O)C3COC(=O)C23)OCO4)cc(OC)c1OC (stereo not drawn),inhibition,[11],83.3% (active)
same,inhibition,[5],-0.395%
same,inhibition,[6],37.3%
CCSc1nsc(NC(=O)Nc2cccc(C(C)=O)c2)n1,inhibition,[11],98.9% (active)
same,inhibition,[5],117%
same,inhibition,[6],97%
O=C1OC(Oc2ccc(Br)cc2)(c2ccccc2)c2ccccc21 (stereo not drawn),inhibition,[11],4.99% (inactive)
CCOC(=O)c1c(-c2ccccc2)oc2cc(Br)c(O)c(C=O)c12,inhibition,[11],90.8% (active)
same,inhibition,[5],90.8%
same,inhibition,[6],84.3%
COc1cc(OC)cc(C(=O)N[C@H](C(=O)Nc2nc3ccccc3[nH]2)C(C)C)c1,inhibition,[11],85.8% (active)
same,inhibition,[5],84.2%
same,inhibition,[6],80.2%
CC(C)C[C@H]1CNC(=S)N1C[C@H]1CCCN1C[C@H](Cc1ccc(O)cc1)N1C[C@H](Cc2ccc(O)cc2)N(CC2CCCCC2)C1=S,inhibition,[11],56.7% (active)
same,inhibition,[5],104%
same,inhibition,[6],111%
Cc1cccc2sc(N(CCCN(C)C)C(=O)CCS(=O)(=O)c3ccccc3)nc12,inhibition,[11],84.3% (active)
same,inhibition,[1],22.5% (inactive)
same,inhibition,[2],98.9% (active)
same,inhibition,[5],98.4%
same,inhibition,[6],102%
COc1ccc(CNc2ncnc3ccccc23)cc1,inhibition,[11],47.6% (active)
same,inhibition,[5],112%
same,inhibition,[6],87%
O=C(CSc1nc(C2CC2)nc2ccccc12)Nc1cccc(O)c1,inhibition,[11],50.6% (active)
same,inhibition,[5],90.6%
same,inhibition,[6],79.8%
CC(C)c1ccc2c(c1)c(SC(C)(C)C)c(CC(C)(C)C(=O)O)n2Cc1ccc(Cl)cc1,inhibition,[11],41.5% (active)
Cc1cc2nc(-c3ccco3)c(Cc3cccc(F)c3)n2c(C)c1Br,inhibition,[11],-41.6% (inactive)
O=[N+]([O-])c1ccc(Oc2ccc(F)cc2Br)c2ccncc12,inhibition,[11],77.7% (active)
same,inhibition,[5],116%
same,inhibition,[6],103%
